For 19 compounds, AC50 and outcome results are on record in PubChem BioAssay (EPA / NIEHS).

Values joined by “and” are separate entries in the source; they are usually repeats but may differ in a detail not shown here. Equal values may be shown once. Records with an inconclusive call do not appear. Where a structure was tested more than once in an assay, its records may differ in their call. Active and inactive are the calls of the source. Rule for the calls: active = hit-call score of the fitted dose curve at least 0.9, where 1 is the maximum; inconclusive = response in the unintended direction; inactive = score below 0.9.

Test [1] addresses human Opioid Receptor Delta 1 (Opiate D1), OPRD1 (gene 4985) (UniProt P41143). Nature of the test: NVS_GPCR_hOpiate_D1: NovaScreen (NVS) G Protein-Coupled Receptor Assay for human Opioid Receptor Delta 1 (Opiate D1) (AID 2283280). The gist of the method:
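Radioligand displacement on membranes from CHO cells expressing the receptor, read by filter scintillation counting 1 h after dosing. Duplicate single-point screen at 25 uM, then concentration series for actives; loss of signal versus DMSO.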

Test [2] concerns the target rat Serotonin, 5-Hydroxytryptamine Receptor 1 (5HT1), Non-Selective Binding, Htr1a (gene 24473) (UniProt P19327). In words: NVS_GPCR_r5HT1_NonSelective: NovaScreen (NVS) G Protein-Coupled Receptor Assay for rat Serotonin, 5-Hydroxytryptamine Receptor 1 (5HT1), Non-Selective Binding (AID 2283286). A digest of the protocol: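 Rat cortical membranes, radioligand displacement, 1 h incubation, read by filter scintillation. Primary screen in duplicate at 25 uM. Hits (e.g. ≥30% inhibition) went to concentration-response up to 50 uM, fitted as loss of binding versus DMSO.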

Test [3] has as its target human Opioid Receptor Mu (Opiate Mu), OPRM1 (gene 4988) (UniProt P35372). In words: NVS_GPCR_hOpiate_mu: NovaScreen (NVS) G Protein-Coupled Receptor Assay for human Opioid Receptor Mu (Opiate Mu) (AID 2283290).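 Note: hits lower bound tracer signal versus DMSO meaning displacement of the ligand.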 The gist of the method: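 CHO-derived receptor protein, cell-free; radioligand displacement, filtration + scintillation counting, read at 2.5 h. DMSO = negative control/baseline. Primary: 25 uM single conc, duplicate; secondary: concentration series.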

For test [4], the target named is guinea pig Serotonin, 5-Hydroxytryptamine Receptor 4 (5HT4), HTR4 (gene 100135548) (UniProt O70528). Nature of the test: NVS_GPCR_g5HT4: NovaScreen (NVS) G Protein-Coupled Receptor Assay for guinea pig Serotonin, 5-Hydroxytryptamine Receptor 4 (5HT4) (AID 2283294). A digest of the protocol: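 Guinea pig striatal membranes; radioligand competitive displacement, filtration and scintillation counting after 1 h. Primary screen in duplicate at 25 uM; actives then tested in concentration series; loss of binding signal fitted relative to DMSO.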
guinea pig Serotonin, 5-Hydroxytryptamine Receptor 4 (5HT4), HTR4 (gene 100135548), sequence (O70528 whole entry, looked up): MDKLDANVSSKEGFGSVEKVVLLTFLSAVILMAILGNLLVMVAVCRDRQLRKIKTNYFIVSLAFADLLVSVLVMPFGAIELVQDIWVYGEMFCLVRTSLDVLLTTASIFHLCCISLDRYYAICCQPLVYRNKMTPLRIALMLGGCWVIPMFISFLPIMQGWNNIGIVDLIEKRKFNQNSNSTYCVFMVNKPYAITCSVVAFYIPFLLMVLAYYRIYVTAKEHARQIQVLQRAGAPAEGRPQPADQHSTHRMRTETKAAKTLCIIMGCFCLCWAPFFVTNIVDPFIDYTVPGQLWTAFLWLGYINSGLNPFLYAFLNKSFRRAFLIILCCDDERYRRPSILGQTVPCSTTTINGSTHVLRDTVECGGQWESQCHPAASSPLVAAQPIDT

Test [5] concerns rabbit Platelet Activating Factor Receptor (PAF), gene 100354046. Nature of the test: NVS_GPCR_rabPAF: NovaScreen (NVS) G Protein-Coupled Receptor Assay for rabbit Platelet Activating Factor Receptor (PAF) (AID 2283287). A digest of the protocol: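 Rabbit platelet membrane preparation; radioligand displacement read by filter-based scintillation counting 1 h after dosing, loss of signal versus DMSO. Primary screen in duplicate at 25 uM, actives followed up in concentration series.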

Test [6] concerns 5-hydroxytryptamine receptor 2C (pig). In words: NVS_GPCR_p5HT2C: NovaScreen (NVS) G Protein-Coupled Receptor Assay for pig Serotonin, 5-Hydroxytryptamine Receptor 2C (5HT2C) (AID 2283288). The gist of the method:
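Pig choroid plexus membranes; radioligand competitive binding, filter-based scintillation counting, read 1 h after dosing. Primary screen in duplicate at 25 uM; actives then run as concentration series; loss of signal versus DMSO baseline.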

For test [7], the target named is rat Adrenergic Receptor, Beta (Adrb), Non-selective Binding, Adrb1 (gene 24925) (UniProt P18090). In words: NVS_GPCR_rAdrb_NonSelective: NovaScreen (NVS) G Protein-Coupled Receptor Assay for rat Adrenergic Receptor, Beta (Adrb), Non-selective Binding (AID 2283298). A digest of the protocol: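 Non-selective beta-adrenergic radioligand binding in rat cortical membranes, 1 h incubation, filter-based scintillation read-out. Primary screen 25 uM in duplicate; hits retested in concentration-response up to 50 uM, DMSO baseline.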
rat Adrenergic Receptor, Beta (Adrb), Non-selective Binding, Adrb1 (gene 24925), sequence (P18090 whole entry, looked up): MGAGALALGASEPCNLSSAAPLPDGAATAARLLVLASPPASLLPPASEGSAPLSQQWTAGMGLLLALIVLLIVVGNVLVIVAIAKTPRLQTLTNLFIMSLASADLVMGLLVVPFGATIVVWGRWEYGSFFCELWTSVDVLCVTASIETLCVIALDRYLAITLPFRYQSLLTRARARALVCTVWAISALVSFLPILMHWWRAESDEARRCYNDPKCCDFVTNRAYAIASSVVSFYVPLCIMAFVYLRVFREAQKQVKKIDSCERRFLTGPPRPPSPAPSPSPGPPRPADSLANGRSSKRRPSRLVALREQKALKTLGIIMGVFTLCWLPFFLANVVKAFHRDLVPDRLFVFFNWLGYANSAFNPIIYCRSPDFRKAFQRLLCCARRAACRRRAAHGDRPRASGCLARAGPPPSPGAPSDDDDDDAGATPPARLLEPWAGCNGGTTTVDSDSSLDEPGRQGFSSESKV

For test [8], the target named is rat Adrenergic, Alpha 1, Non-selective Receptor (Adra1), Adra1a (gene 29412) (UniProt P43140). Nature of the test: NVS_GPCR_rAdra1_NonSelective: NovaScreen (NVS) G Protein-Coupled Receptor Assay for rat Adrenergic, Alpha 1, Non-selective Receptor (Adra1) (AID 2283289). A digest of the protocol:
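Rat forebrain membranes; radioligand displacement read by filter-based scintillation counting 1 h after dosing. Primary screen in duplicate at 25 uM; hits (e.g. ≥30% inhibition) rerun as concentration–response to 50 uM max. Fitted versus DMSO.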

For test [9], the target named is human Neurotensin Receptor (NTS), NTSR1 (gene 4923) (UniProt P30989). Nature of the test: NVS_GPCR_hNTS: NovaScreen (NVS) G Protein-Coupled Receptor Assay for human Neurotensin Receptor (NTS) (AID 2283279). A digest of the protocol:
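Radioligand displacement on human NTSR1 protein from CHO cells, cell-free, 1 h, filter-based scintillation counting. Primary screen at 25 uM in duplicate; hits rerun in concentration-response up to 50 uM.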

Test [10] deals with human Neurokinin, NK2 Receptor, TACR2 (gene 6865) (UniProt P21452). In words: NVS_GPCR_hNK2: NovaScreen (NVS) G Protein-Coupled Receptor Assay for human Neurokinin, NK2 Receptor (AID 2283278).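 Note: actives reduce bound radioligand signal relative to DMSO baseline.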 The gist of the method: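 Filter-based scintillation counting measured radioligand bound to receptor extracted from CHO cells, 4 hours after compound addition. Chemicals screened first at 25 uM in duplicate, with actives retested in concentration series relative to DMSO.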
human Neurokinin, NK2 Receptor, TACR2 (gene 6865), sequence (P21452 whole entry, looked up): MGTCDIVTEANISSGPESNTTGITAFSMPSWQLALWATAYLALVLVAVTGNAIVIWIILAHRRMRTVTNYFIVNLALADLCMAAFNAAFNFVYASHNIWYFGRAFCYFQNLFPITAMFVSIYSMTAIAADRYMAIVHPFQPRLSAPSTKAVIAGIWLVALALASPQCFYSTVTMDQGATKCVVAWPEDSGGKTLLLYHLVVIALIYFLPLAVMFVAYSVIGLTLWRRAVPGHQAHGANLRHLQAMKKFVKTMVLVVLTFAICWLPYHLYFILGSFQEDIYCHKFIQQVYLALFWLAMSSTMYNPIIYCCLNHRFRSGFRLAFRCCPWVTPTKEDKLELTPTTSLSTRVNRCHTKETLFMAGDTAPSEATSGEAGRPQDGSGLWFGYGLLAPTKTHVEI

For test [11], the target named is rat Adrenergic Receptor, Alpha 2 (Adra2), Non-selective Binding, Adra2a (gene 25083) (UniProt P22909). Nature of the test: NVS_GPCR_rAdra2_NonSelective: NovaScreen (NVS) G Protein-Coupled Receptor Assay for rat Adrenergic Receptor, Alpha 2 (Adra2), Non-selective Binding (AID 2283299). A digest of the protocol:
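Rat cortical membranes, radioligand competitive displacement read by filter-based scintillation counting 1.25 hours after dosing. Primary screen in duplicate at 25 uM; actives followed up in concentration series.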

In test [12] the target is rat Serotonin, 5-Hydroxytryptamine Receptor (5HT), Non-Selective Binding, Htr1a (gene 24473) (UniProt P19327). In words: NVS_GPCR_r5HT_NonSelective: NovaScreen (NVS) G Protein-Coupled Receptor Assay for rat Serotonin, 5-Hydroxytryptamine Receptor (5HT), Non-Selective Binding (AID 2283295). A digest of the protocol:
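Radioligand displacement on rat cortical membranes, 1 h incubation, filter-based scintillation counting. Primary duplicates at 25 uM, actives retested in concentration series; loss of signal fitted against DMSO as baseline.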

In test [13] the test system is guinea pig Atrionatriuretic Peptide Receptor A (ANPA), gene 100135578. In words: NVS_GPCR_gANPA: NovaScreen (NVS) G Protein-Coupled Receptor Assay for guinea pig Atrionatriuretic Peptide Receptor A (ANPA) (AID 2283291). The gist of the method:
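Radioligand binding to guinea pig cerebellar membranes was measured after 1 h by filter-based scintillation counting. Chemicals were tested in duplicate at 25 uM, with hits run in concentration-response to a maximum of 50 uM. Binding loss was fitted against DMSO.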

The target of test [14] is guinea pig Bradykinin Receptor B2 (BK2), BDKRB2 (gene 100135486) (UniProt O70526). Nature of the test: NVS_GPCR_gBK2: NovaScreen (NVS) G Protein-Coupled Receptor Assay for guinea pig Bradykinin Receptor B2 (BK2) (AID 2283292). The gist of the method:
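Radioligand displacement on guinea pig ileum membranes for 1 h, read by filter-based scintillation counting; loss of signal relative to DMSO. Compounds were screened in duplicate at 25 uM, and those passing the threshold were retested in concentration-response up to 50 uM.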

Test [15] concerns the target human Purinergic Receptor P2Y, P2RY1 (gene 5028) (UniProt P47900). In words: NVS_GPCR_hPY2: NovaScreen (NVS) G Protein-Coupled Receptor Assay for human Purinergic Receptor P2Y (AID 2283281). A digest of the protocol: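 Cell-free radioligand binding using U937-derived protein, 1 h after dosing, filter-based scintillation counting. Screened in duplicate at 25 uM; actives rerun as concentration-response up to 50 uM; loss of signal versus DMSO.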

The target in test [16] is human Orphanin, Opioid Related Nociceptin Receptor 1 (ORL1), OPRL1 (gene 4987) (UniProt P41146). In words: NVS_GPCR_hORL1: NovaScreen (NVS) G Protein-Coupled Receptor Assay for human Orphanin, Opioid Related Nociceptin Receptor 1 (ORL1) (AID 2283283). A digest of the protocol: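 Filter-based radioligand displacement with receptor extracted from HEK293 cells, read 1 hour after dosing by scintillation counting. Duplicate single-point screen at 25 uM; qualifying chemicals then run in concentration-response to 50 uM, analysed relative to DMSO.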

In test [17] the target is human Vasopressin 1A Receptor (V1A), AVPR1A (gene 552) (UniProt P37288). Nature of the test: NVS_GPCR_hV1A: NovaScreen (NVS) G Protein-Coupled Receptor Assay for human Vasopressin 1A Receptor (V1A) (AID 2283284). A digest of the protocol:
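Cell-free radioligand displacement on human platelet preparations, 1.5 h incubation, filter-based scintillation counting. Chemicals first tested in duplicate at 25 uM; actives then run in concentration-response up to 50 uM, loss of signal fitted against DMSO.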

human Opioid Receptor Delta 1 (Opiate D1), OPRD1 (gene 4985), sequence (P41143 whole entry, looked up): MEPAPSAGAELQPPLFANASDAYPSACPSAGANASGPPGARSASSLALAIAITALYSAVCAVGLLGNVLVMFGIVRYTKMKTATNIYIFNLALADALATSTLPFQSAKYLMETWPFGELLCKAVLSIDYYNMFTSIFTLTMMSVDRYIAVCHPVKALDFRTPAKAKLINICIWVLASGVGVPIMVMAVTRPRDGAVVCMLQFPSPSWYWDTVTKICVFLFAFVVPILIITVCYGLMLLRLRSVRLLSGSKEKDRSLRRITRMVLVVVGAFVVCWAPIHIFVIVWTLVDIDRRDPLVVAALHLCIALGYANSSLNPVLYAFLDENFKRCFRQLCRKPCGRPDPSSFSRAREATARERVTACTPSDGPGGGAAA
rat Serotonin, 5-Hydroxytryptamine Receptor 1 (5HT1), Non-Selective Binding, Htr1a (gene 24473), sequence (P19327 whole entry, looked up): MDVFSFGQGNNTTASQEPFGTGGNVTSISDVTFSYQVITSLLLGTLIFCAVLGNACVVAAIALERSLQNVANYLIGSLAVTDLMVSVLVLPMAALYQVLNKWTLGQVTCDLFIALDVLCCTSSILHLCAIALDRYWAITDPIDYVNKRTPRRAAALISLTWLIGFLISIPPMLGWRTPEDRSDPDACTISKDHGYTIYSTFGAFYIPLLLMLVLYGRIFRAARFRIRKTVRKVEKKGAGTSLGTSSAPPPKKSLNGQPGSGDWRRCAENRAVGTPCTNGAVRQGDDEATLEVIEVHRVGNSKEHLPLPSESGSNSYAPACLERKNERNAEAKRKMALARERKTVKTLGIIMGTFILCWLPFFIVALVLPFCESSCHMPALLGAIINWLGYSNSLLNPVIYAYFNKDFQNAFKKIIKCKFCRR
human Opioid Receptor Mu (Opiate Mu), OPRM1 (gene 4988), sequence (P35372 whole entry, looked up): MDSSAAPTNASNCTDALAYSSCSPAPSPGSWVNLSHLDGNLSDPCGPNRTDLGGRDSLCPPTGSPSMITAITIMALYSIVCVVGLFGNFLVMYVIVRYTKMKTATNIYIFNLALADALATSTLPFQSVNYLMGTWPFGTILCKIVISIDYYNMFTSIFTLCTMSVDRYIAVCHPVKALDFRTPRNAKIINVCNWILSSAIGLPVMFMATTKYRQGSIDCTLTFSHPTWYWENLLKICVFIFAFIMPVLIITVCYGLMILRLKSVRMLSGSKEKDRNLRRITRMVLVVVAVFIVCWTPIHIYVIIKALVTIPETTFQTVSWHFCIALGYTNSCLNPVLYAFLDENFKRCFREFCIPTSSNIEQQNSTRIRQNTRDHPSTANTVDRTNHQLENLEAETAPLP
human Neurotensin Receptor (NTS), NTSR1 (gene 4923), sequence (P30989 whole entry, looked up): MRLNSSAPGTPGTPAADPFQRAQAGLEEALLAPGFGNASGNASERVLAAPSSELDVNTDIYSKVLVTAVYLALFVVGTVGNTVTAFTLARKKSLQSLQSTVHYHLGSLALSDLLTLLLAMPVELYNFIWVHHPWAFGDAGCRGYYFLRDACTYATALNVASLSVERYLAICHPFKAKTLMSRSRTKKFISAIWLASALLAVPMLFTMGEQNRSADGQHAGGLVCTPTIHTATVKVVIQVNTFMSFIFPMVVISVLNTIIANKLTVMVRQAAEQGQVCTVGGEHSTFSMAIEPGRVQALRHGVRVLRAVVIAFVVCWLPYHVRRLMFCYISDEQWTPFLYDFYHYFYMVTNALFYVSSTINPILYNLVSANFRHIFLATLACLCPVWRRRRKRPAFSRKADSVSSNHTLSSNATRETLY
rat Adrenergic, Alpha 1, Non-selective Receptor (Adra1), Adra1a (gene 29412), sequence (P43140 whole entry, looked up): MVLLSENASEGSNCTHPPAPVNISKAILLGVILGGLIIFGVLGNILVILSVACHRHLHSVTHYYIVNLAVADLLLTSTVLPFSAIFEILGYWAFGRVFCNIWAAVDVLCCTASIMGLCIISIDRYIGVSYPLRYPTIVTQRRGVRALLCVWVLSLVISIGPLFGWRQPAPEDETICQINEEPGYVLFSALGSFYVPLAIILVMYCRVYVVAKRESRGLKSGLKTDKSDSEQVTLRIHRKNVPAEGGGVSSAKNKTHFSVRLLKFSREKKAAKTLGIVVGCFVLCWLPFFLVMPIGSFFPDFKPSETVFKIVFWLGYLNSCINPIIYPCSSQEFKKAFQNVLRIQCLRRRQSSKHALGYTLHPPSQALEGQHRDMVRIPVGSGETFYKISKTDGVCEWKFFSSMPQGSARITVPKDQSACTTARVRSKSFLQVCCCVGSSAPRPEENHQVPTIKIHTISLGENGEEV
human Vasopressin 1A Receptor (V1A), AVPR1A (gene 552), sequence (P37288 whole entry, looked up): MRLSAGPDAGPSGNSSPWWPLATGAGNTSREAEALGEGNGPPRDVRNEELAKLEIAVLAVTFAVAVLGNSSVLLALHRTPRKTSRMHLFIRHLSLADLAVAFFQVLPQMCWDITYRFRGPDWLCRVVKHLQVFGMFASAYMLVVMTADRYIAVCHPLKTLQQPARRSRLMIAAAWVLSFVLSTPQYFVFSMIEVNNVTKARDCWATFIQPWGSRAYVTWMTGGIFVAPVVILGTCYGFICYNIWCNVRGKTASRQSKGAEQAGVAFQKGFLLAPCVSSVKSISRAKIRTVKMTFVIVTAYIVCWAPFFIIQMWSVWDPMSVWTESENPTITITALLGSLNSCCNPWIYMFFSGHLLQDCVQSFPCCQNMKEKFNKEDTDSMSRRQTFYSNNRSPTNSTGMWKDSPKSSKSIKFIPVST
rat Adrenergic Receptor, Alpha 2 (Adra2), Non-selective Binding, Adra2a (gene 25083), sequence (P22909 whole entry, looked up): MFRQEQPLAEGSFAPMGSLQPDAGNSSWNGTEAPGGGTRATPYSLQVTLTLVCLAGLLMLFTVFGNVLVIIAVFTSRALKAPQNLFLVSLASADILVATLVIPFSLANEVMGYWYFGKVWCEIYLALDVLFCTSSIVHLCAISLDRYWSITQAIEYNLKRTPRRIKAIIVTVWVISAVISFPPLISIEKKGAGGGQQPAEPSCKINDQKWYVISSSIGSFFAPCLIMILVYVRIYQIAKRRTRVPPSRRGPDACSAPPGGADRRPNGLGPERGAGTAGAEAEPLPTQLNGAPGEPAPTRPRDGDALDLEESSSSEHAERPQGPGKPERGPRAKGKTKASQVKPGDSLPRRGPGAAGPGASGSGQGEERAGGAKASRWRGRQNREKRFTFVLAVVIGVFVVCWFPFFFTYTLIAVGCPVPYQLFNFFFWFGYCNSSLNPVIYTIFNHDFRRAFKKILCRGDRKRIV
human Purinergic Receptor P2Y, P2RY1 (gene 5028), sequence (P47900 whole entry, looked up): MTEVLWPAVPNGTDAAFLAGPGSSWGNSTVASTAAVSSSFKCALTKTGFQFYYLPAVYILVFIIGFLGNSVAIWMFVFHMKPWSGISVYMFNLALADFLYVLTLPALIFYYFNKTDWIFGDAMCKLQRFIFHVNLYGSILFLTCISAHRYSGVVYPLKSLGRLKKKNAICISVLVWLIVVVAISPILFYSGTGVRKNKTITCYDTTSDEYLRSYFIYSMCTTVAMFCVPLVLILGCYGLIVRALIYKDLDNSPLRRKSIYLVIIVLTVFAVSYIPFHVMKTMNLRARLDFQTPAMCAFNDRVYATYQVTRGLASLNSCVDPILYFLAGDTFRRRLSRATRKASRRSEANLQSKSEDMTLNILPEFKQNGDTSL

For the compound `CCCCNC(=O)OCC#CI`, the AC50 (commonly the concentration at which the activity in the assay is half-maximal) in test [1] was 13.3 µM (active); in test [3] it was 9.57 µM (active) and 6.68 µM (active); in test [4], 13.7 µM (active) and 25 µM (active). Also, the compound was classed as inactive in [1] and in test [2].

In the case of `CCc1nn(C)c(C(=O)NCc2ccc(C(C)(C)C)cc2)c1Cl`, the compound was called inactive in test [5].

In the case of `CON(C)C(=O)Nc1ccc(Cl)c(Cl)c1`, the AC50 is 25 µM (active) in [6] and 12.4 µM (active) in test [4]. Besides, the result in test [7] was inactive.

For `Cc1c(F)c(F)c(COC(=O)C2C(/C=C(\Cl)C(F)(F)F)C2(C)C)c(F)c1F` (stereo not drawn), in test [8], the result was inactive.

For the compound `COc1nc(C)nc(NC(=O)NS(=O)(=O)c2ccccc2Cl)n1`, in [9], the result was inactive.

As for `CCOC(=O)C(Cl)Cc1cc(-n2nc(C)n(C(F)F)c2=O)c(F)cc1Cl` (stereo not drawn), the result in [10] was inactive.

For `CCCC1COC(Cn2cncn2)(c2ccc(Cl)cc2Cl)O1` (stereo not drawn), the AC50 in test [1] was 2.09 µM (active); in [5], 14.4 µM (active); in test [3] it was 8.68 µM (active).

Regarding `CCCCC(CC)COC(=O)c1ccccc1C(=O)OCC(CC)CCCC` (stereo not drawn), the result in test [5] was inactive.

Take `Cc1ccc(-c2c(Cl)nc(C#N)n2S(=O)(=O)N(C)C)cc1`: in test [10], the compound was called inactive.

Turning to `CC1COC(Cn2cncn2)(c2ccc(Oc3ccc(Cl)cc3)cc2Cl)O1` (stereo not drawn), the AC50 in test [3] was 1.88 µM (active); in [11], 2.28 µM (active). Moreover, the call in test [4] was inactive.

For `CS/C(C)=N/OC(=O)N(C)SN(C)C(=O)O/N=C(\C)SC`, the compound was classed as inactive in [3] and in test [12].

On to `COc1ccc(C(c2ccc(OC)cc2)C(Cl)(Cl)Cl)cc1`, for which the result in test [10], in test [1], in test [8] and in test [3] was inactive.

Regarding `COC(=O)C=C(C)OP(=O)(OC)OC`, the call in test [13] was inactive.

With `O=C(O)c1nc(Cl)ccc1Cl`, the outcome in [14] was inactive.

`CCNc1nc(Cl)nc(NCC)n1`: the outcome in test [7] was inactive.

For `CNC(=S)S`, the compound was called inactive in [9], in [15], in test [5] and in test [3]. For the same compound, in test [16], the AC50 is 40.3 µM (active).

On to `CN(C)C(=S)SSC(=S)N(C)C`, for which the result in test [2] was inactive. In addition, the AC50 in [3] is 5.29 µM (active).

Consider `N#CC(CCc1ccc(Cl)cc1)(Cn1cncn1)c1ccccc1` (stereo not drawn), for which the call in test [3] was inactive.

For `CCOc1cc(Oc2ccc(C(F)(F)F)cc2Cl)ccc1[N+](=O)[O-]`, the outcome in test [17] was inactive.
